The panel holds about 83,000 compounds, 20% with a hit somewhere; the sample as a whole holds those more often.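 Single-dose data. Exposure time 48 hours. Values below 10 considered active.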 Active and inactive are the calls of the source.
Key:
Test in all cases: NCI-60 one-dose screen, 48 h (100 = growth as untreated, 0 = no growth, -100 = all killed)
Conditions in all cases: 10 µM unless noted
NCI-H23 lung = tested on: NCI-H23 lung
NCI-H226 lung = tested on: NCI-H226 lung
HOP-62 NSCLC = tested on: HOP-62 NSCLC
NCI-H460 lung = tested on: NCI-H460 lung
HOP-92 NSCLC = tested on: HOP-92 NSCLC
NCI-H522 lung = tested on: NCI-H522 lung
A549/ATCC NSCLC = tested on: A549/ATCC NSCLC
786-0 renal = tested on: 786-0 renal
COLO 205 colon = tested on: COLO 205 colon
DU-145 prostate = tested on: DU-145 prostate
K-562 leukemia = tested on: K-562 leukemia
MALME-3M melanoma = tested on: MALME-3M melanoma
MDA-MB-231 breast = tested on: MDA-MB-231 breast
RXF 393 renal = tested on: RXF 393 renal
SF-268 CNS = tested on: SF-268 CNS
SF-295 CNS = tested on: SF-295 CNS
SF-539 CNS = tested on: SF-539 CNS
UACC-257 melanoma = tested on: UACC-257 melanoma
M14 melanoma = tested on: M14 melanoma

Measured: growth

CN(C)CCCn1c2c(c3cnccc3c1=O)C(=O)c1ccccc1-2
active: NCI-H23 lung -10.7% | NCI-H226 lung -13.8% | HOP-62 NSCLC -1.96% | NCI-H460 lung -27.2% | HOP-92 NSCLC -9.59% | NCI-H522 lung -28.2% | 786-0 renal -4.55% | COLO 205 colon -25% | DU-145 prostate -16.9% | K-562 leukemia 3.18% | MALME-3M melanoma -45.7% | MDA-MB-231 breast 0.187% | RXF 393 renal -28.4% | SF-268 CNS -3.3% | SF-295 CNS 6.47% | SF-539 CNS -6.26% | UACC-257 melanoma -26.8% | M14 melanoma -47.9%
inactive: A549/ATCC NSCLC 11.3%

COc1cc(/C=C2\C(=O)N(CCCOc3cc(O)c4c(=O)cc(-c5ccccc5)oc4c3)c3ccccc32)cc(OC)c1O
inactive: NCI-H23 lung 87.9% | NCI-H226 lung 94.5% | HOP-62 NSCLC 71.7% | NCI-H460 lung 89.4% | HOP-92 NSCLC 72.1% | NCI-H522 lung 36.4% | A549/ATCC NSCLC 74.5% | 786-0 renal 92.8% | COLO 205 colon 82.6% | DU-145 prostate 86.2% | K-562 leukemia 21.2% | MALME-3M melanoma 78.5% | MDA-MB-231 breast 97.5% | RXF 393 renal 91.6% | SF-268 CNS 78.5% | SF-295 CNS 101% | SF-539 CNS 80.7% | UACC-257 melanoma 90.9% | M14 melanoma 57.1%

Cc1ccccc1N1CCN(C(=S)c2ccccc2)CC1
active: UACC-257 melanoma -18%
inactive: NCI-H23 lung 81.3% | NCI-H226 lung 92.1% | HOP-62 NSCLC 95.2% | NCI-H460 lung 92.4% | HOP-92 NSCLC 97.9% | NCI-H522 lung 47.8% | A549/ATCC NSCLC 87.4% | 786-0 renal 103% | COLO 205 colon 106% | DU-145 prostate 114% | K-562 leukemia 107% | MALME-3M melanoma 103% | MDA-MB-231 breast 93.9% | RXF 393 renal 96.6% | SF-268 CNS 105% | SF-295 CNS 69.5% | SF-539 CNS 94.7% | M14 melanoma 101%

O=C1/C(=C/c2ccccn2)SC(=S)N1N1CCOCC1
inactive: NCI-H23 lung 96.7% | NCI-H226 lung 95.1% | HOP-62 NSCLC 96.6% | NCI-H460 lung 104% | HOP-92 NSCLC 84.8% | NCI-H522 lung 86.8% | A549/ATCC NSCLC 103% | 786-0 renal 103% | COLO 205 colon 103% | DU-145 prostate 104% | K-562 leukemia 103% | MALME-3M melanoma 92.2% | MDA-MB-231 breast 92% | RXF 393 renal 92.5% | SF-268 CNS 99% | SF-295 CNS 95.8% | SF-539 CNS 105% | UACC-257 melanoma 91.8% | M14 melanoma 100%

C=C1C(=O)O[C@H]2[C@H]1CC/C(COC(=O)/C=C\C(=O)NCc1ccc(Cn3c(=O)sn(CCCCl)c3=O)cc1)=C\CC[C@@]1(C)O[C@@H]21
active: NCI-H522 lung -12% | COLO 205 colon 4.69%
inactive: NCI-H23 lung 84.1% | NCI-H226 lung 92.9% | HOP-62 NSCLC 87.7% | NCI-H460 lung 93.4% | HOP-92 NSCLC 81.7% | A549/ATCC NSCLC 92.7% | 786-0 renal 67.7% | DU-145 prostate 45.9% | K-562 leukemia 26.7% | MALME-3M melanoma 49.6% | MDA-MB-231 breast 71.9% | RXF 393 renal 86.9% | SF-268 CNS 93.5% | SF-295 CNS 99.4% | SF-539 CNS 79.9% | UACC-257 melanoma 68.9% | M14 melanoma 40.4%

CCOC(=O)C1=C(CCl)N(C)C(=O)NC1c1ccc2c(c1)OCO2 (centres undefined)
inactive: NCI-H23 lung 70.7% | NCI-H226 lung 77% | HOP-62 NSCLC 74.7% | NCI-H460 lung 72.1% | HOP-92 NSCLC 53.9% | NCI-H522 lung 32.7% | A549/ATCC NSCLC 87.5% | 786-0 renal 53.9% | COLO 205 colon 69.1% | DU-145 prostate 33.4% | K-562 leukemia 16.7% | MALME-3M melanoma 65% | MDA-MB-231 breast 65.3% | RXF 393 renal 41.3% | SF-268 CNS 91.6% | SF-295 CNS 95.1% | SF-539 CNS 32.5% | UACC-257 melanoma 59.5% | M14 melanoma 42.1%

O=C(CN1C(=O)S/C(=C\C(Cl)=C\c2ccccc2)C1=O)NC1CCS(=O)(=O)C1 (centres undefined)
inactive: NCI-H23 lung 74.3% | NCI-H226 lung 77.3% | HOP-62 NSCLC 99.7% | NCI-H460 lung 94.2% | HOP-92 NSCLC 80.4% | NCI-H522 lung 34.2% | A549/ATCC NSCLC 94.3% | 786-0 renal 78.7% | COLO 205 colon 59% | DU-145 prostate 82.8% | K-562 leukemia 15.3% | MALME-3M melanoma 84.9% | MDA-MB-231 breast 77% | RXF 393 renal 26.7% | SF-268 CNS 94.4% | SF-295 CNS 85.3% | SF-539 CNS 56.8% | UACC-257 melanoma 81.8% | M14 melanoma 64%

Cc1nn(-c2ccc([N+](=O)[O-])cc2)c2ncnc(N/N=C/c3ccccc3O)c12
active: HOP-62 NSCLC -2.87% | NCI-H460 lung 0.666% | NCI-H522 lung 0.557% | 786-0 renal 3.2% | COLO 205 colon 1.21% | MALME-3M melanoma 2.12% | SF-268 CNS 9.25% | SF-539 CNS 7.49% | M14 melanoma -17.7%
inactive: NCI-H23 lung 15.3% | NCI-H226 lung 35% | HOP-92 NSCLC 36.6% | A549/ATCC NSCLC 13% | DU-145 prostate 20.7% | K-562 leukemia 11.2% | MDA-MB-231 breast 29% | RXF 393 renal 15.7% | SF-295 CNS 12.6% | UACC-257 melanoma 13.2%

O=C(CSc1nnnn1-c1ccccc1)Nc1ccc(Oc2ccccc2)cc1
inactive: NCI-H23 lung 101% | NCI-H226 lung 87.5% | HOP-62 NSCLC 95.6% | NCI-H460 lung 110% | HOP-92 NSCLC 75% | NCI-H522 lung 79.3% | A549/ATCC NSCLC 101% | 786-0 renal 102% | COLO 205 colon 110% | DU-145 prostate 111% | K-562 leukemia 120% | MALME-3M melanoma 133% | MDA-MB-231 breast 94.2% | RXF 393 renal 111% | SF-268 CNS 101% | SF-295 CNS 100% | SF-539 CNS 111% | UACC-257 melanoma 96.2% | M14 melanoma 111%

C[C@@H]1NC(=O)[C@H](Cc2ccccc2)N(Cc2cccnc2)C1=O
inactive: NCI-H23 lung 101% | NCI-H226 lung 90.4% | HOP-62 NSCLC 94.8% | NCI-H460 lung 102% | HOP-92 NSCLC 84.7% | NCI-H522 lung 95.9% | A549/ATCC NSCLC 94.6% | 786-0 renal 90.3% | COLO 205 colon 105% | DU-145 prostate 108% | K-562 leukemia 89% | MALME-3M melanoma 101% | MDA-MB-231 breast 97.3% | RXF 393 renal 108% | SF-268 CNS 104% | SF-295 CNS 97% | SF-539 CNS 101% | UACC-257 melanoma 91.7% | M14 melanoma 93.8%

COc1ccc2c(c1)oc1c(C)c3c(c(C)c12)C(=O)N(CCOS(C)(=O)=O)C3=O
inactive: NCI-H23 lung 94.2% | NCI-H226 lung 106% | HOP-62 NSCLC 103% | NCI-H460 lung 94% | HOP-92 NSCLC 113% | NCI-H522 lung 87.7% | A549/ATCC NSCLC 109% | 786-0 renal 95.2% | COLO 205 colon 107% | DU-145 prostate 106% | K-562 leukemia 96% | MALME-3M melanoma 90.1% | MDA-MB-231 breast 90.7% | RXF 393 renal 116% | SF-268 CNS 92.3% | SF-295 CNS 103% | SF-539 CNS 92.2% | UACC-257 melanoma 125% | M14 melanoma 103%

Source: PubChem BioAssay (NCI)
